# PMC7862700, “An all-to-all approach to the identification of sequence-specific readers for epigenetic DNA modifications on cytosine”
# How the values were obtained:
# Assay in all cases: DAPPL (digital affinity profiling via proximity ligation, sequencing); 10 mM Tris-HCl pH 7.5, 50 mM NaCl, 1 mM DTT, 4% glycerol, room temperature, 30 min; GST-TFs on glutathione beads, 16-mer random dsDNA library, 0.1% formaldehyde crosslink after washing; high values mean tight binding
# [1] = molecular target: T1, FEV (Homo sapiens, UniProt Q99581 1-238); settings: protein: recombinant; tags: N-terminal GST; dsDNA, one strand shown
# T1 sequence: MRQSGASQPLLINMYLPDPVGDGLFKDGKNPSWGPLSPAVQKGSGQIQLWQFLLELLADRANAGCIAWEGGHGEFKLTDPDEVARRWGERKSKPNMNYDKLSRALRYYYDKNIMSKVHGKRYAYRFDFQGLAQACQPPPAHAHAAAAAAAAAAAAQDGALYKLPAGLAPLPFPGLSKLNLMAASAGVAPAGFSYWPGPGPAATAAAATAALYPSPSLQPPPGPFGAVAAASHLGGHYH
# Summary of the method: (§1)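 In yeast, human transcription factors were expressed with a GST fusion, then pulled down on glutathione beads and given DNA barcodes. Pooled with a tag-only sample, they were exposed to 200 nmole of a 16-mer random double-stranded DNA library (Tris/NaCl/DTT/glycerol buffer, room temperature, 30 min), washed, crosslinked with 0.1% formaldehyde, proximity-ligated using BsaI/T4 ligase for 1 h at 37 °C, PCR-amplified and read on an Illumina NextSeq500. Each hexamer's frequency of reads for a factor, divided by the matching frequency for the tag-only sample, gives the binding signal.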
# [2] = molecular target: ETV5 (Homo sapiens, UniProt P41161 1-510); settings: protein: recombinant; tags: N-terminal GST; dsDNA, one strand shown
# Summary of the method: as §1
# [3] = molecular target: HSF1 (Homo sapiens, UniProt Q00613 1-529); settings: protein: recombinant; tags: N-terminal GST; chain copies: 3; dsDNA, one strand shown
# Summary of the method: as §1
# [4] = molecular target: T2, SPIC (Homo sapiens, UniProt Q8N5J4 1-248); settings: protein: recombinant; tags: N-terminal GST; dsDNA, one strand shown
# T2 sequence: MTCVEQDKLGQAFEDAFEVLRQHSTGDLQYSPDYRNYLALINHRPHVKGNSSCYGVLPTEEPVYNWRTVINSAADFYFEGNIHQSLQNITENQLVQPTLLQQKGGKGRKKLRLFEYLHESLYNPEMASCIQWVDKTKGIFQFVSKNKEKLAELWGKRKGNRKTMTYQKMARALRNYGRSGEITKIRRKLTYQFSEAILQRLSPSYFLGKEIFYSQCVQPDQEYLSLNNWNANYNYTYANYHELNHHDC
# Summary of the method: as §1
# [5] = molecular target: ELF4 (Homo sapiens, UniProt Q99607 1-663); settings: protein: recombinant; tags: N-terminal GST; dsDNA, one strand shown
# Summary of the method: as §1
# [6] = molecular target: T3, ELK4 (Homo sapiens, UniProt P28324-2 1-405); settings: protein: recombinant; tags: N-terminal GST; dsDNA, one strand shown
# T3 sequence: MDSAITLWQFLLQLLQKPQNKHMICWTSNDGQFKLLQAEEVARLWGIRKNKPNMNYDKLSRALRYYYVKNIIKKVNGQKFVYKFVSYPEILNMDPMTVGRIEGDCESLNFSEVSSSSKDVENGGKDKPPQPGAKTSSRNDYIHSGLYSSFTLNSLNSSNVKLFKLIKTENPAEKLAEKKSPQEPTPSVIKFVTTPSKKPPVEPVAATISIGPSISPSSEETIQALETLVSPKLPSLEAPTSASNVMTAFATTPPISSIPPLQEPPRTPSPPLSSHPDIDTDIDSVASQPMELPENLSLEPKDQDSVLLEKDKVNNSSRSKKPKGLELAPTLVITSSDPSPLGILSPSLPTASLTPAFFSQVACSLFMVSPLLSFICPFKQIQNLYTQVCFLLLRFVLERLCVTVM
# Summary of the method: as §1
# [7] = molecular target: T4, ETV2 (Homo sapiens, UniProt O00321 1-342); settings: protein: recombinant; tags: N-terminal GST; dsDNA, one strand shown
# T4 sequence: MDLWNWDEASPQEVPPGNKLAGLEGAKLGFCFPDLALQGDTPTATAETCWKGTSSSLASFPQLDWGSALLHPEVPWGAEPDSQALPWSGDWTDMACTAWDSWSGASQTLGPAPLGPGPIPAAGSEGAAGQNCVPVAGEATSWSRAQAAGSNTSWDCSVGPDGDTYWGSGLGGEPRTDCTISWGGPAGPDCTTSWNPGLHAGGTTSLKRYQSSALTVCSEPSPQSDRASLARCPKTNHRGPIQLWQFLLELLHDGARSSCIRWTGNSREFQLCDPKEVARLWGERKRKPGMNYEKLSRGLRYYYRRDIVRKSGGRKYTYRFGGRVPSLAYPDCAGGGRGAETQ
# Summary of the method: as §1
# [8] = molecular target: T5, ELF3 (Homo sapiens, UniProt P78545 1-371); settings: protein: recombinant; tags: N-terminal GST; dsDNA, one strand shown
# T5 sequence: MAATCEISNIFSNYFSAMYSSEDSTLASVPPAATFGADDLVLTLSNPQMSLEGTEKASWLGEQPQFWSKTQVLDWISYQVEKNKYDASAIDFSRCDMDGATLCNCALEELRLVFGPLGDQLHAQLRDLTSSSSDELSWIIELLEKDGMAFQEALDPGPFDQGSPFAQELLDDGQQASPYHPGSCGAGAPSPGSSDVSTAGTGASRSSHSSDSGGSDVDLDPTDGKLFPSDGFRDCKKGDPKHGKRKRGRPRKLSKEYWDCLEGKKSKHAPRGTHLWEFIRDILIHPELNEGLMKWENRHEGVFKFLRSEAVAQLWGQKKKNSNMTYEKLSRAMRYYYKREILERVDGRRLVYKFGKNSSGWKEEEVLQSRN
# Summary of the method: as §1
# [9] = molecular target: ETV1 (Homo sapiens, UniProt P50549 1-477); settings: protein: recombinant; tags: N-terminal GST; dsDNA, one strand shown
# Summary of the method: as §1
# [10] = molecular target: T6, ERF (Homo sapiens, UniProt P50548 1-548); settings: protein: recombinant; tags: N-terminal GST; dsDNA, one strand shown
# T6 sequence: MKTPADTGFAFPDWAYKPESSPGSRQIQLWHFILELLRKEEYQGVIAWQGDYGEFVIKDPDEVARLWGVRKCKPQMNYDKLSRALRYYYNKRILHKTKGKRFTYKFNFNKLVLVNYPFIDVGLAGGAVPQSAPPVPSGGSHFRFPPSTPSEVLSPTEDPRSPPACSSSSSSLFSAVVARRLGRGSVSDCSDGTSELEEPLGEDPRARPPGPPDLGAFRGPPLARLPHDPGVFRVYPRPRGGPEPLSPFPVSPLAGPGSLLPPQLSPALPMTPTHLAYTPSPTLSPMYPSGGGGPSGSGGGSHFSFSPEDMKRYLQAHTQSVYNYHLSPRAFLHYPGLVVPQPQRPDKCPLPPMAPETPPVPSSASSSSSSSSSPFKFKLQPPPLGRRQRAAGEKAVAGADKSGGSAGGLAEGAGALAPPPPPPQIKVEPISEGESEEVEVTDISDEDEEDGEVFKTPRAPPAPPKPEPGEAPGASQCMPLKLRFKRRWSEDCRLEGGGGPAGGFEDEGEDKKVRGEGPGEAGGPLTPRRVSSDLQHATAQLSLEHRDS
# Summary of the method: as §1
# [11] = molecular target: T7, ETV3L (Homo sapiens, UniProt Q6ZN32 1-361); settings: protein: recombinant; tags: N-terminal GST; dsDNA, one strand shown
# T7 sequence: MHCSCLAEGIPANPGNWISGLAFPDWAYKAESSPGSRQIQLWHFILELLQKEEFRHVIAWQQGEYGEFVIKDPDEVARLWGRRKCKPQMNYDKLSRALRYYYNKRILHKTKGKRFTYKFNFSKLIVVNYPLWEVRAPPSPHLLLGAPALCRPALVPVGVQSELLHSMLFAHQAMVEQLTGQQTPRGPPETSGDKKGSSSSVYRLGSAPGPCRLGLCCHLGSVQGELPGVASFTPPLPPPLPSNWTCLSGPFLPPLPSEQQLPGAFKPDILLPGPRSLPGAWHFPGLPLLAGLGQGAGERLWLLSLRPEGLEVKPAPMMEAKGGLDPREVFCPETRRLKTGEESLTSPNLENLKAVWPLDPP
# Summary of the method: as §1
# [12] = molecular target: T8, ETS2 (Homo sapiens, UniProt P15036 1-469); settings: protein: recombinant; tags: N-terminal GST; dsDNA, one strand shown
# T8 sequence: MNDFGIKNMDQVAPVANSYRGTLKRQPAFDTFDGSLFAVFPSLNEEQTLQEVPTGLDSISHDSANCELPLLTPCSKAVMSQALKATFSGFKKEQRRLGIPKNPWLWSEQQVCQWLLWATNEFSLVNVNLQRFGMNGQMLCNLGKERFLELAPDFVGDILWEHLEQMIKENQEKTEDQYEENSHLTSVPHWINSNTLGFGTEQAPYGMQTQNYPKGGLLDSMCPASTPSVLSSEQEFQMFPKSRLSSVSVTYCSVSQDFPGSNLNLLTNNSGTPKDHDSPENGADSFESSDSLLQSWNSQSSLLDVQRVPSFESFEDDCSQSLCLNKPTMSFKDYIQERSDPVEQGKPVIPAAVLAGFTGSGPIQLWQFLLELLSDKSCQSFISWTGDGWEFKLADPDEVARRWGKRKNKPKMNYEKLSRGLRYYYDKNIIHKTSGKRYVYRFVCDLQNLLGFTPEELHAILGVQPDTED
# Summary of the method: as §1
# [13] = molecular target: T9, SPDEF (Homo sapiens, UniProt O95238 1-335); settings: protein: recombinant; tags: N-terminal GST; dsDNA, one strand shown
# T9 sequence: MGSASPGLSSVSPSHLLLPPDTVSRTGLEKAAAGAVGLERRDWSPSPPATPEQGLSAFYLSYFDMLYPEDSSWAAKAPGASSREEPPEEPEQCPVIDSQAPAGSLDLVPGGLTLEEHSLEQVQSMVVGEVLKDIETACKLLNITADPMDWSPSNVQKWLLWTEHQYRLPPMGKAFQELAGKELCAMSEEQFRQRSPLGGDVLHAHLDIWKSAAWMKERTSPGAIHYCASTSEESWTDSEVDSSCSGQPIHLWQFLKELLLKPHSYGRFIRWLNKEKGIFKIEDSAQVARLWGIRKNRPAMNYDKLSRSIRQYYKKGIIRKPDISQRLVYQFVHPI
# Summary of the method: as §1
# [14] = molecular target: T10, ETV7 (Homo sapiens, UniProt Q9Y603 1-341); settings: protein: recombinant; tags: N-terminal GST; dsDNA, one strand shown
# T10 sequence: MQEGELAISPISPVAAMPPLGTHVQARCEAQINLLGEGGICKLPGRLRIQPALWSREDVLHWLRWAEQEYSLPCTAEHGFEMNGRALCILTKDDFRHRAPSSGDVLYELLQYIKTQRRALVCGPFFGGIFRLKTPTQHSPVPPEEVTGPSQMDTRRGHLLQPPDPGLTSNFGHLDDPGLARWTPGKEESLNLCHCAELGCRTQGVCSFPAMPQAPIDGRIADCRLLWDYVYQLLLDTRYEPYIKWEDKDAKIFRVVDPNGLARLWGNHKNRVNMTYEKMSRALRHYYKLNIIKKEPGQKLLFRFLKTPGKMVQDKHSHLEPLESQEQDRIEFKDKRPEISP
# Summary of the method: as §1
# [15] = molecular target: T11, ELF5 (Homo sapiens, UniProt Q9UKW6-2 1-255); settings: protein: recombinant; tags: N-terminal GST; dsDNA, one strand shown
# T11 sequence: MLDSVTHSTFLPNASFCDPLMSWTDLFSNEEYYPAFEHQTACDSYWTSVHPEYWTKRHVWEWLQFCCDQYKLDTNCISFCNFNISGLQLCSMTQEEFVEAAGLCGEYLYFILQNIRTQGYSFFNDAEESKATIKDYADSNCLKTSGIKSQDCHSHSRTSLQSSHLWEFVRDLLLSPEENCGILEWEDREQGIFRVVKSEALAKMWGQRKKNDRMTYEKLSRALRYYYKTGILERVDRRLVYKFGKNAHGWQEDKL
# Summary of the method: as §1
# [16] = molecular target: T12, ETV3 (Homo sapiens, UniProt P41162-2 1-143); settings: protein: recombinant; tags: N-terminal GST; dsDNA, one strand shown
# T12 sequence: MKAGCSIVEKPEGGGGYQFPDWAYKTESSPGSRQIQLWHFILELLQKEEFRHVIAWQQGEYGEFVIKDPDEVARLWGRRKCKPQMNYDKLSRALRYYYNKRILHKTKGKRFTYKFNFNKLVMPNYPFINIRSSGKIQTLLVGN
# Summary of the method: as §1
# [17] = molecular target: ETV6 (Homo sapiens, UniProt P41212 1-452); settings: protein: recombinant; tags: N-terminal GST; dsDNA, one strand shown
# Summary of the method: as §1
# Chain of ETV1 (P50549 whole entry): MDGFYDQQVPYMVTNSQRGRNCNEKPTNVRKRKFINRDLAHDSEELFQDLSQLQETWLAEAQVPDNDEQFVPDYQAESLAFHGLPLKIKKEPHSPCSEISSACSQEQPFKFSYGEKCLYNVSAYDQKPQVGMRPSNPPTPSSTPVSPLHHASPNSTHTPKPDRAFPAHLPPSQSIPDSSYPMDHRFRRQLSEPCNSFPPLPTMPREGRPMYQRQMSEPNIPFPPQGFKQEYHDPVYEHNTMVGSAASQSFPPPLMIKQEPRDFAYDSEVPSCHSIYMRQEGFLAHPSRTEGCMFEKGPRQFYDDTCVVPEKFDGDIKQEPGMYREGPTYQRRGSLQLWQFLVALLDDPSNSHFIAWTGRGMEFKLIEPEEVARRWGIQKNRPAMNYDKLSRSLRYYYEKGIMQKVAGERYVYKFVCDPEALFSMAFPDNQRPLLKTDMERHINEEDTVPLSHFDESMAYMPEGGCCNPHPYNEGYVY
# Chain of HSF1 (Q00613 whole entry): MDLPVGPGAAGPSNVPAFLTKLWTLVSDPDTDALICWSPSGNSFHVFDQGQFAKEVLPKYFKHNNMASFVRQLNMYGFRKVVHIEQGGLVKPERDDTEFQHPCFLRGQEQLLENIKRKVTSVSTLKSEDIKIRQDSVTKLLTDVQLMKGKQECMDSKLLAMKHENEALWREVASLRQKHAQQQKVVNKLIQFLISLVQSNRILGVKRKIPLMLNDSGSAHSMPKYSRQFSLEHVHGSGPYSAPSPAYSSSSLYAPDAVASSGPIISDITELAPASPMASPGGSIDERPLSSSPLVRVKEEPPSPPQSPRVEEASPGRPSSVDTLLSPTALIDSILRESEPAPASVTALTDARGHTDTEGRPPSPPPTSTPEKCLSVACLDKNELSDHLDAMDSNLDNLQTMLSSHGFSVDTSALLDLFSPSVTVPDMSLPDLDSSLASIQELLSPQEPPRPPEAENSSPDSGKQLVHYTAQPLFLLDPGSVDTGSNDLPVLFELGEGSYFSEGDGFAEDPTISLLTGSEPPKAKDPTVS
# Chain of ETV5 (P41161 whole entry): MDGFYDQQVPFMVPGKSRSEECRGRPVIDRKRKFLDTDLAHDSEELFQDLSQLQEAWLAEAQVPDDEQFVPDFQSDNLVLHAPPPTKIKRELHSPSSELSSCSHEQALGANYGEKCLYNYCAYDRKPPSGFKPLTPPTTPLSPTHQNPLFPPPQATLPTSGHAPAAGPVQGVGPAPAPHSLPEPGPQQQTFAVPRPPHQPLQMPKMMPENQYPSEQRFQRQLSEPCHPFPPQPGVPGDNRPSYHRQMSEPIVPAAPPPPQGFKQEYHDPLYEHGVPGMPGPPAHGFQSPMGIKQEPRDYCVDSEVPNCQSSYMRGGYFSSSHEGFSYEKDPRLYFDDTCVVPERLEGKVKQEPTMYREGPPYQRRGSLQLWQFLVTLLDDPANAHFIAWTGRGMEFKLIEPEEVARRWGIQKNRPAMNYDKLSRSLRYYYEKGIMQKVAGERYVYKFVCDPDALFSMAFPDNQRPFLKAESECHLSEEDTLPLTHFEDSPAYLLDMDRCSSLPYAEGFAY
# Chain of ELF4 (Q99607 whole entry): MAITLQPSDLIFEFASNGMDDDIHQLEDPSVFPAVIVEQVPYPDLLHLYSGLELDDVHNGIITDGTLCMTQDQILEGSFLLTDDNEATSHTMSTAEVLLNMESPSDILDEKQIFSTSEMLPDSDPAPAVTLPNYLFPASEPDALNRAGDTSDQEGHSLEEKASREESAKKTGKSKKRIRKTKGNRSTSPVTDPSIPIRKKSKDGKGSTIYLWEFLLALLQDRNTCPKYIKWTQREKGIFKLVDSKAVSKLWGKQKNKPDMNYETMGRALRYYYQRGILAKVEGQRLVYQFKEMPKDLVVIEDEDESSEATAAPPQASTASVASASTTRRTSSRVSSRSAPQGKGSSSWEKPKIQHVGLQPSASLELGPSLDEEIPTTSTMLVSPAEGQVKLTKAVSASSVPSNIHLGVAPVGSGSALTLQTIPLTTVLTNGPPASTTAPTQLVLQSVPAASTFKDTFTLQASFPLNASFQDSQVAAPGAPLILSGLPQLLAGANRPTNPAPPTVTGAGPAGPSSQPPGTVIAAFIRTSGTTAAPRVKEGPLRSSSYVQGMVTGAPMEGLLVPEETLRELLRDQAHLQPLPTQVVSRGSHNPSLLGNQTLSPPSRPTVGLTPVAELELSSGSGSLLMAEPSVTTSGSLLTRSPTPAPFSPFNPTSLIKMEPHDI
# Chain of ETV6 (P41212 whole entry): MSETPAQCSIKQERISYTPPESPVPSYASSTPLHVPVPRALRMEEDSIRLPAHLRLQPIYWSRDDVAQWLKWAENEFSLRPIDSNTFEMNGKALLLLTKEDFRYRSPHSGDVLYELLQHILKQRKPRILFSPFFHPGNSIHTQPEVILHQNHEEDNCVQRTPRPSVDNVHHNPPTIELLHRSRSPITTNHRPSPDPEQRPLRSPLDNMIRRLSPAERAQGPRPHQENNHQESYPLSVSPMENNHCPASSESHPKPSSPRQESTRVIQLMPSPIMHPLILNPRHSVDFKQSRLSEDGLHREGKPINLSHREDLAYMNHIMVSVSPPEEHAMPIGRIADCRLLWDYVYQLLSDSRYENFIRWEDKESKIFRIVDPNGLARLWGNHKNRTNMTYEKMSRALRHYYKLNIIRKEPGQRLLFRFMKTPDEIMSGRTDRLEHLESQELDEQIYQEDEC
sequence,measurement,setting,value
CTGCCC,binding signal,[1],"1.37 fold enrichment (6-mer frequency, TF over GST control)"
same,binding signal,[2],"1.25 fold enrichment (6-mer frequency, TF over GST control)"
same,binding signal,[3],"1.05 fold enrichment (6-mer frequency, TF over GST control)"
same,binding signal,[4],"1.42 fold enrichment (6-mer frequency, TF over GST control)"
same,binding signal,[5],"1.29 fold enrichment (6-mer frequency, TF over GST control)"
same,binding signal,[6],"1.42 fold enrichment (6-mer frequency, TF over GST control)"
same,binding signal,[7],"1.38 fold enrichment (6-mer frequency, TF over GST control)"
same,binding signal,[8],"1.09 fold enrichment (6-mer frequency, TF over GST control)"
same,binding signal,[9],"1.2 fold enrichment (6-mer frequency, TF over GST control)"
same,binding signal,[10],"1.16 fold enrichment (6-mer frequency, TF over GST control)"
same,binding signal,[11],"1.22 fold enrichment (6-mer frequency, TF over GST control)"
same,binding signal,[12],"1.21 fold enrichment (6-mer frequency, TF over GST control)"
same,binding signal,[13],"1.23 fold enrichment (6-mer frequency, TF over GST control)"
same,binding signal,[14],"1.15 fold enrichment (6-mer frequency, TF over GST control)"
same,binding signal,[15],"1.19 fold enrichment (6-mer frequency, TF over GST control)"
same,binding signal,[16],"1.37 fold enrichment (6-mer frequency, TF over GST control)"
same,binding signal,[17],"1.16 fold enrichment (6-mer frequency, TF over GST control)"
